Test systems include RPMI-8226 leukemia; OVCAR-8 ovarian; OVCAR-5 ovarian; OVCAR-4 ovarian; SK-OV-3 ovarian; IGROV1 ovarian; OVCAR-3 ovarian; HS 578T breast; NCI/ADR-RES ovarian; T-47D breast.
What all share (test): NCI-60 one-dose screen, 48 h (100 = growth as untreated, 0 = no growth, -100 = all killed)
Holding throughout (details): 10 µM unless noted

About 83,000 compounds went through this panel and 20% of them were active in at least one assay; those are over-represented in the sample as a whole.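 Method: cells in 96-well plates; compound added at one concentration; 48 h incubation; percent growth measured; values under 10 scored active.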 A number with no mark means an inactive call. Activity calls are given as the source filed them.

Take `O=C(CCc1nnco1)c1nc2ccc([N+](=O)[O-])cc2[nH]1`: the growth in the assay on RPMI-8226 leukemia is 129%; in the assay on OVCAR-8 ovarian, 105%; in the assay with OVCAR-5 ovarian, 108%; in the assay on OVCAR-4 ovarian, 105%; with SK-OV-3 ovarian, 107%; in the assay on IGROV1 ovarian it was 97.6%. Also, the growth in the assay on OVCAR-3 ovarian is 105%; with HS 578T breast, 102%; in the assay with NCI/ADR-RES ovarian, 104%; with T-47D breast, 101%.
Consider `COc1cc(-c2csc(NC(=O)Nc3ccc(C(F)(F)F)cc3)n2)cc(OC)c1OC`, for which the growth is -11.5% (active) with RPMI-8226 leukemia; 3.06% (active) in the assay with OVCAR-8 ovarian; 33% in the assay with OVCAR-5 ovarian; 13.4% in the assay on OVCAR-4 ovarian; -3.3% (active) in the assay with SK-OV-3 ovarian; 42.8% with IGROV1 ovarian. Moreover, the growth is 1.73% (active) in the assay with OVCAR-3 ovarian, 6.93% (active) with HS 578T breast, -1.59% (active) in the assay with NCI/ADR-RES ovarian and -3.68% (active) with T-47D breast.
Regarding `N#Cc1ccc(Oc2ccc3ccc(=O)oc3c2)cc1`, the growth with RPMI-8226 leukemia is 81.5%; in the assay with OVCAR-8 ovarian, 87.2%; with OVCAR-5 ovarian it was 104%; in the assay with OVCAR-4 ovarian, 109%; in the assay with SK-OV-3 ovarian, 112%; in the assay on IGROV1 ovarian, 121%. Besides, the growth with OVCAR-3 ovarian is 117%; with HS 578T breast it was 93.4%; with NCI/ADR-RES ovarian, 107%; in the assay with T-47D breast it was 94.5%.
Regarding `COc1cc(C2CC(c3ccc(Nc4nc(NCCO)nc(NCCO)n4)cc3)=NN2c2cc(Cl)cc(Cl)c2)cc(OC)c1OC` (stereo not given), the growth in the assay on RPMI-8226 leukemia was -13.8% (active); with OVCAR-8 ovarian, 11.9%; with OVCAR-5 ovarian it was 54.6%; in the assay with OVCAR-4 ovarian, -20.1% (active); with SK-OV-3 ovarian, 108%; in the assay with IGROV1 ovarian, 4.18% (active). Besides, the growth in the assay on OVCAR-3 ovarian is -22.5% (active); in the assay with HS 578T breast, -14.5% (active); in the assay on NCI/ADR-RES ovarian, 53.1%; in the assay with T-47D breast it was 75.4%.
As for `CC(=O)c1c(OCC#N)ccc2c(C)cc(=O)oc12`, the growth in the assay with RPMI-8226 leukemia is 80%; in the assay on OVCAR-8 ovarian it was 124%; in the assay with OVCAR-5 ovarian, 114%; in the assay with OVCAR-4 ovarian, 107%; in the assay on SK-OV-3 ovarian it was 110%; with IGROV1 ovarian, 116%. The growth was 120% with OVCAR-3 ovarian, 106% in the assay with HS 578T breast, 118% in the assay on NCI/ADR-RES ovarian and 97.9% with T-47D breast.
As for `CCOCc1nc2ccccc2c(=O)[nH]1`, the growth with RPMI-8226 leukemia was 102%; with OVCAR-8 ovarian, 103%; in the assay on OVCAR-5 ovarian, 106%; in the assay with OVCAR-4 ovarian it was 113%; in the assay with SK-OV-3 ovarian it was 108%; in the assay with IGROV1 ovarian, 96.6%. Besides, the growth in the assay on OVCAR-3 ovarian is 109%; with HS 578T breast, 93.8%; in the assay on NCI/ADR-RES ovarian it was 103%; in the assay with T-47D breast, 105%.
Consider `COc1cccc(NC(=O)Nc2ccc(Nc3ncnc4[nH]c(C)c(C)c34)cc2)c1`, for which the growth in the assay on RPMI-8226 leukemia is 90.8%; in the assay on OVCAR-8 ovarian, 91.7%; in the assay on OVCAR-5 ovarian, 114%; in the assay on OVCAR-4 ovarian it was 109%; with SK-OV-3 ovarian it was 102%; with IGROV1 ovarian, 115%. The growth with OVCAR-3 ovarian was 113%; in the assay with HS 578T breast, 83.9%; in the assay with NCI/ADR-RES ovarian, 107%; with T-47D breast it was 89.8%.
For the molecule `CCOC(=O)c1c(C)nc2c(c1N)CC(=O)N2CCc1ccccc1`, the growth with RPMI-8226 leukemia was -6.34% (active); in the assay with OVCAR-8 ovarian, 24.3%; in the assay with OVCAR-5 ovarian, 53.3%; in the assay on OVCAR-4 ovarian, 62.8%; in the assay with SK-OV-3 ovarian, 45.6%; in the assay on IGROV1 ovarian it was 28.7%. The growth in the assay with OVCAR-3 ovarian is 35.4%; with HS 578T breast it was 41.1%; with NCI/ADR-RES ovarian, 30.1%; with T-47D breast, 53.9%.
With `CCCCn1c(=O)c(/C=C/C(=O)/C=C/c2cc3ccccc3n(CCCC)c2=O)cc2ccccc21`, the growth with RPMI-8226 leukemia is -32.1% (active); with OVCAR-8 ovarian, -0.92% (active); in the assay with OVCAR-5 ovarian it was 25.9%; in the assay on OVCAR-4 ovarian, 28.5%; in the assay on SK-OV-3 ovarian, 15.6%; in the assay with IGROV1 ovarian, 1.5% (active). Also, the growth in the assay with OVCAR-3 ovarian is -15.7% (active); with HS 578T breast, 30%; with NCI/ADR-RES ovarian it was 22.8%; in the assay on T-47D breast, 20.8%.
Consider `Cc1cc(C)cc(Nc2nccc(-c3c(-c4ccc(F)cc4)ncn3C3CCNCC3)n2)c1`, for which the growth in the assay on RPMI-8226 leukemia is -3.31% (active); with OVCAR-8 ovarian, -24.8% (active); in the assay with OVCAR-5 ovarian, 35.2%; in the assay with OVCAR-4 ovarian it was 30.3%; in the assay with SK-OV-3 ovarian, 9.09% (active); in the assay with IGROV1 ovarian, -40.1% (active). Moreover, the growth with OVCAR-3 ovarian was 5.97% (active); in the assay on HS 578T breast it was 24.3%; with NCI/ADR-RES ovarian, 15.3%; in the assay with T-47D breast it was 15.2%.
With `Nc1ccc2c(c1)C(=O)C(=O)c1c-2nc2ccccn12`, the growth in the assay on RPMI-8226 leukemia was 14.7%; with OVCAR-8 ovarian it was 8.18% (active); in the assay with OVCAR-5 ovarian, -47.4% (active); in the assay with OVCAR-4 ovarian it was -95.4% (active); with SK-OV-3 ovarian, 30.7%; in the assay with IGROV1 ovarian, -40.3% (active). In addition, the growth was -19.8% (active) with OVCAR-3 ovarian, -6.56% (active) in the assay with HS 578T breast, 11.7% with NCI/ADR-RES ovarian and -53.5% (active) in the assay with T-47D breast.
On to `COc1ccc(C2C(c3ccccc3)C(=O)N2c2cc(OC)c(OC)c(OC)c2)cc1I` (stereo not given), for which the growth in the assay on RPMI-8226 leukemia is -9.86% (active); in the assay on OVCAR-8 ovarian it was 16.7%; in the assay on OVCAR-5 ovarian it was 35.9%; in the assay on OVCAR-4 ovarian, 39.8%; in the assay on SK-OV-3 ovarian, 6.66% (active); in the assay on IGROV1 ovarian it was 20.6%. For the same molecule, the growth was 12% in the assay on OVCAR-3 ovarian, 22.1% in the assay with HS 578T breast, 9.97% (active) in the assay on NCI/ADR-RES ovarian and 69.7% in the assay with T-47D breast.

The values above are taken from PubChem BioAssay (NCI).
